Hit rate of the full screen: of about 5,500 compounds, about 2,000 (36%) were called active. Inconclusive results (about 18%) are left out. Rule as the data show it: active = normalized growth mostly below about 0.91 (no sharp cut-off); inconclusive = no clear call, values can overlap the other calls; inactive = mostly above about 0.92. The list shows a part of the results.
Assay: chemical genetic growth profiling, strain panel (AID 1159580);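 also: tested at 20 µM; growth read once vehicle control cultures reached saturation at 30 °C; 1 = growth at the plate median or of vehicle wells; lower values mean less growth of the strain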
Settings: growth OD
[1] = S. cerevisiae deletion strains, locus YAL013W, strain DEP1, stronger effect = lower value
[2] = S. cerevisiae deletion strains, locus YDR150W, strain NUM1, stronger effect = lower value
[3] = S. cerevisiae deletion strains, locus YHR030C, strain SLT2, stronger effect = lower value
[4] = S. cerevisiae deletion strains, locus YJR075W, strain HOC1, stronger effect = lower value
[5] = S. cerevisiae deletion strains, locus YPL055C, strain LGE1, stronger effect = lower value
[6] = S. cerevisiae deletion strains, locus YPL241C, strain CIN2, stronger effect = lower value

Measured: normalized growth

CC(=O)Nc1ccc(S(=O)(=O)NC2Cc3ccccc3C2)cc1
inactive: [1] 1.01 | S. cerevisiae deletion strains, locus YBR229C, strain ROT2, stronger effect = lower value 1.01 | S. cerevisiae deletion strains, locus YDL101C, strain DUN1, stronger effect = lower value 0.98 | [2] 0.949 | S. cerevisiae deletion strains, locus YEL061C, strain CIN8, stronger effect = lower value 1.01 | S. cerevisiae deletion strains, locus YGR078C, strain PAC10, stronger effect = lower value 1 | [3] 1.06 | S. cerevisiae deletion strains, locus YHR087W, strain rtc3, stronger effect = lower value 1 | S. cerevisiae deletion strains, locus YJR043C, strain POL32, stronger effect = lower value 1 | [4] 0.996 | S. cerevisiae deletion strains, locus YKL190W, strain CNB1, stronger effect = lower value 1.01 | S. cerevisiae deletion strains, locus YLR039C, strain RIC1, stronger effect = lower value 1.04 | S. cerevisiae deletion strains, locus YLR058C, strain SHM2 (second series), stronger effect = lower value 1.01 | S. cerevisiae deletion strains, locus YLR085C, strain ARP6, stronger effect = lower value 1.05 | S. cerevisiae deletion strains, locus YLR262C, strain YPT6, stronger effect = lower value 1.03 | S. cerevisiae deletion strains, locus YML094W, strain GIM5, stronger effect = lower value 1.02 | S. cerevisiae deletion strains, locus YMR219W, strain ESC1, stronger effect = lower value 1.01 | S. cerevisiae deletion strains, locus YMR263W, strain SAP30, stronger effect = lower value 0.994 | S. cerevisiae deletion strains, locus YNL153C, strain GIM3, stronger effect = lower value 1.02 | S. cerevisiae deletion strains, locus YNL298W, strain CLA4 (second series), stronger effect = lower value 1.04 | S. cerevisiae deletion strains, locus YNL322C, strain KRE1, stronger effect = lower value 1.01 | S. cerevisiae deletion strains, locus YNR030W, strain Alg12, stronger effect = lower value 1.03 | S. cerevisiae deletion strains, locus YOL006C, strain TOP1, stronger effect = lower value 1.08 | [5] 0.966 | [6] 1.02 | S. cerevisiae deletion strains, locus YPR135W, strain CTF4, stronger effect = lower value 1.02 | S. cerevisiae strains, strain wild type, stronger effect = lower value 1.01

CCCCS(=N)(=O)CCC(N)C(=O)O (stereo not drawn)
inactive: [1] 0.993 | S. cerevisiae deletion strains, locus YAL021C, strain ccr4, stronger effect = lower value 0.983 | S. cerevisiae deletion strains, locus YAL026C, strain drs2, stronger effect = lower value 1 | S. cerevisiae deletion strains, locus YAL030W, strain snc1, stronger effect = lower value 0.997 | S. cerevisiae deletion strains, locus YAL040C, strain CLN3, stronger effect = lower value 0.993 | S. cerevisiae deletion strains, locus YBL061C, strain skt5, stronger effect = lower value 0.999 | S. cerevisiae deletion strains, locus YBR009C, strain hhf1, stronger effect = lower value 1.02 | S. cerevisiae deletion strains, locus YBR023C, strain chs3, stronger effect = lower value 0.997 | S. cerevisiae deletion strains, locus YBR171W, strain sec66, stronger effect = lower value 0.999 | S. cerevisiae deletion strains, locus YBR231C, strain swc5, stronger effect = lower value 0.998 | S. cerevisiae deletion strains, locus YBR279W, strain paf1, stronger effect = lower value 0.993 | S. cerevisiae deletion strains, locus YCL011C, strain gbp2, stronger effect = lower value 0.988 | S. cerevisiae deletion strains, locus YCL016C, strain dcc1, stronger effect = lower value 1 | S. cerevisiae deletion strains, locus YCL061C, strain MRC1 (second series), stronger effect = lower value 0.997 | S. cerevisiae deletion strains, locus YCL061C, strain MRC1, stronger effect = lower value 0.993 | S. cerevisiae deletion strains, locus YCL069W, strain vba3, stronger effect = lower value 0.992 | S. cerevisiae deletion strains, locus YCR088W, strain abp1, stronger effect = lower value 0.992 | S. cerevisiae deletion strains, locus YDL005C, strain med2, stronger effect = lower value 0.984 | S. cerevisiae deletion strains, locus YDL040C, strain nat1, stronger effect = lower value 0.994 | S. cerevisiae deletion strains, locus YDR001C, strain nth1, stronger effect = lower value 0.99 | S. cerevisiae deletion strains, locus YDR069C, strain doa4, stronger effect = lower value 1.01 | S. cerevisiae deletion strains, locus YDR137W, strain rgp1, stronger effect = lower value 0.973 | [2] 1.01 | S. cerevisiae deletion strains, locus YDR159W, strain sac3, stronger effect = lower value 1.02 | S. cerevisiae deletion strains, locus YDR195W, strain ref2 0.994 | S. cerevisiae deletion strains, locus YDR297W, strain sur2, stronger effect = lower value 0.993 | S. cerevisiae deletion strains, locus YDR334W, strain swr1, stronger effect = lower value 0.987 | S. cerevisiae deletion strains, locus YDR335W, strain msn5, stronger effect = lower value 0.99 | S. cerevisiae deletion strains, locus YDR363W, strain ESC2, stronger effect = lower value 0.992 | S. cerevisiae deletion strains, locus YDR392W, strain spt3, stronger effect = lower value 0.976 | S. cerevisiae deletion strains, locus YEL003W, strain gim4, stronger effect = lower value 0.994 | S. cerevisiae deletion strains, locus YEL037C, strain rad23, stronger effect = lower value 0.99 | S. cerevisiae deletion strains, locus YEL061C, strain CIN8 (second series), stronger effect = lower value 0.99 | S. cerevisiae deletion strains, locus YER002W, strain NOP16, stronger effect = lower value 0.979 | S. cerevisiae deletion strains, locus YER015W, strain faa2, stronger effect = lower value 0.996 | S. cerevisiae deletion strains, locus YER016W, strain bim1, stronger effect = lower value 0.996 | S. cerevisiae deletion strains, locus YER111C, strain swi4, stronger effect = lower value 0.983 | S. cerevisiae deletion strains, locus YER155C, strain BEM2 (second series), stronger effect = lower value 1.01 | S. cerevisiae deletion strains, locus YFR010W, strain ubp6, stronger effect = lower value 0.999 | S. cerevisiae deletion strains, locus YGL167C, strain pmr1, stronger effect = lower value 1 | S. cerevisiae deletion strains, locus YGL173C, strain kem1, stronger effect = lower value 1 | S. cerevisiae deletion strains, locus YGL227W, strain vid30, stronger effect = lower value 0.984 | S. cerevisiae deletion strains, locus YGL240W, strain doc1, stronger effect = lower value 1.01 | S. cerevisiae deletion strains, locus YGL253W, strain hxk2, stronger effect = lower value 1 | S. cerevisiae deletion strains, locus YGR229C, strain SMI1, stronger effect = lower value 0.955 | S. cerevisiae deletion strains, locus YHR013C, strain ard1, stronger effect = lower value 0.979 | S. cerevisiae deletion strains, locus YHR027C, strain rpn1, stronger effect = lower value 0.99 | [3] 0.981 | S. cerevisiae deletion strains, locus YHR079C, strain IRE1, stronger effect = lower value 0.98 | S. cerevisiae deletion strains, locus YHR142W, strain chs7, stronger effect = lower value 0.979 | S. cerevisiae deletion strains, locus YJL092W, strain hpr5, stronger effect = lower value 1 | S. cerevisiae deletion strains, locus YJL095W, strain BCK1 (second series), stronger effect = lower value 0.995 | S. cerevisiae deletion strains, locus YJL095W, strain BCK1, stronger effect = lower value 0.983 | S. cerevisiae deletion strains, locus YJL115W, strain asf1, stronger effect = lower value 0.996 | S. cerevisiae deletion strains, locus YJL129C, strain trk1, stronger effect = lower value 0.986 | S. cerevisiae deletion strains, locus YJL154C, strain vps35, stronger effect = lower value 0.993 | S. cerevisiae deletion strains, locus YJL164C, strain tpk1, stronger effect = lower value 0.996 | S. cerevisiae deletion strains, locus YJL166W, strain qcr8, stronger effect = lower value 1 | S. cerevisiae deletion strains, locus YJL187C, strain SWE1, stronger effect = lower value 0.994 | S. cerevisiae deletion strains, locus YJR066W, strain TOR1, stronger effect = lower value 0.9 | [4] 1 | S. cerevisiae deletion strains, locus YKL160W, strain elf1, stronger effect = lower value 0.997 | S. cerevisiae deletion strains, locus YKR026C, strain gcn3, stronger effect = lower value 0.986 | S. cerevisiae deletion strains, locus YKR091W, strain srl3, stronger effect = lower value 0.988 | S. cerevisiae deletion strains, locus YLL001W, strain dnm1, stronger effect = lower value 0.993 | S. cerevisiae deletion strains, locus YLL026W, stronger effect = lower value 0.993 | S. cerevisiae deletion strains, locus YLL041C, strain sdh2, stronger effect = lower value 0.988 | S. cerevisiae deletion strains, locus YLR027C, strain aat2, stronger effect = lower value 0.993 | S. cerevisiae deletion strains, locus YLR113W, strain HOG1, stronger effect = lower value 0.99 | S. cerevisiae deletion strains, locus YLR221C, strain rsa3, stronger effect = lower value 0.986 | S. cerevisiae deletion strains, locus YLR258W, strain gsy2, stronger effect = lower value 1 | S. cerevisiae deletion strains, locus YLR262C, strain YPT6 (second series), stronger effect = lower value 0.998 | S. cerevisiae deletion strains, locus YLR320W, strain mms22, stronger effect = lower value 0.99 | S. cerevisiae deletion strains, locus YLR342W, strain FKS1, stronger effect = lower value 0.993 | S. cerevisiae deletion strains, locus YLR357W, strain rsc2, stronger effect = lower value 1 | S. cerevisiae deletion strains, locus YLR370C, strain arc18, stronger effect = lower value 0.99 | S. cerevisiae deletion strains, locus YLR384C, strain iki3, stronger effect = lower value 1.01 | S. cerevisiae deletion strains, locus YML120C, strain ndi1, stronger effect = lower value 0.983 | S. cerevisiae deletion strains, locus YMR058W, strain fet3, stronger effect = lower value 0.999 | S. cerevisiae deletion strains, locus YMR125W, strain sto1, stronger effect = lower value 0.99 | S. cerevisiae deletion strains, locus YMR129W, stronger effect = lower value 0.959 | S. cerevisiae deletion strains, locus YMR205C, strain PFK2, stronger effect = lower value 1.02 | S. cerevisiae deletion strains, locus YMR231W, strain pep5, stronger effect = lower value 0.997 | S. cerevisiae deletion strains, locus YMR307W, strain GAS1, stronger effect = lower value 1.01 | S. cerevisiae deletion strains, locus YNL071W, strain lat1, stronger effect = lower value 0.982 | S. cerevisiae deletion strains, locus YNL128W, strain TEP1, stronger effect = lower value 0.991 | S. cerevisiae deletion strains, locus YNL175C, strain NOP13, stronger effect = lower value 0.97 | S. cerevisiae deletion strains, locus YNL183C, strain NPR1, stronger effect = lower value 0.929 | S. cerevisiae deletion strains, locus YNL197C, strain WHI3, stronger effect = lower value 0.94 | S. cerevisiae deletion strains, locus YNL209W, strain ssb2, stronger effect = lower value 0.991 | S. cerevisiae deletion strains, locus YNL224C, strain SQS1, stronger effect = lower value 0.986 | S. cerevisiae deletion strains, locus YNL248C, strain rpa49, stronger effect = lower value 0.991 | S. cerevisiae deletion strains, locus YNL322C, strain KRE1 (second series), stronger effect = lower value 0.998 | S. cerevisiae deletion strains, locus YNR049C, strain mso1, stronger effect = lower value 0.994 | S. cerevisiae deletion strains, locus YOR001W, strain rrp6, stronger effect = lower value 0.974 | S. cerevisiae deletion strains, locus YOR070C, strain gyp1, stronger effect = lower value 0.99 | S. cerevisiae deletion strains, locus YOR080W, strain dia2, stronger effect = lower value 0.99 | S. cerevisiae deletion strains, locus YOR083W, strain WHI5 (second series), stronger effect = lower value 0.95 | S. cerevisiae deletion strains, locus YOR083W, strain WHI5, stronger effect = lower value 1 | S. cerevisiae deletion strains, locus YOR106W, strain vam3, stronger effect = lower value 1.01 | S. cerevisiae deletion strains, locus YOR231W, strain MKK1, stronger effect = lower value 0.988 | S. cerevisiae deletion strains, locus YOR265W, strain rbl2, stronger effect = lower value 0.989 | S. cerevisiae deletion strains, locus YOR270C, strain vph1, stronger effect = lower value 0.99 | S. cerevisiae deletion strains, locus YOR290C, strain snf2, stronger effect = lower value 0.949 | S. cerevisiae deletion strains, locus YPL051W, strain arl3, stronger effect = lower value 0.992 | [5] 0.999 | S. cerevisiae deletion strains, locus YPL078C, strain atp4, stronger effect = lower value 0.994 | S. cerevisiae deletion strains, locus YPL106C, strain sse1, stronger effect = lower value 0.991 | S. cerevisiae deletion strains, locus YPL240C, strain hsp82, stronger effect = lower value 0.998 | [6] 0.998 | S. cerevisiae deletion strains, locus YPL256C, strain CLN2, stronger effect = lower value 0.988

Source: PubChem BioAssay AID1159580 (chemical genetic matrix, 2015)
